Source: PubChem (National Center for Advancing Translational Sciences (NCATS))
Sampled rows, rich in hits. Any-hit rate of the full collection: about 2.4%.
Rango release inh = qHTS Assay for Inhibitors of RanGTP induced Rango (Ran-regulated importin-beta cargo) - Importin beta complex dissociation; Snurportin-1 (Homo sapiens) + GTP-binding nuclear protein Ran (Homo sapiens) + Importin …; Biochemical FRET Rango-importin beta, RanGTP-induced dissociation; Potency, µM (series often up to 46.1 µM); 0.071% of 340,000 active; AID 540253, 2011; calls by dose curve; also: nearly all actives have a fitted effect of over 45% in size
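Recombinant Rango FRET biosensor (EYFP–snurportin 1 IBB–cerulean CFP10) at 0.1 uM premixed with 0.25 uM importin beta in PBS, 1 mM DTT, 0.02% Tween-20, 0.1% BSA. Compound added 5 min; RanGTP-RCC1 (0.6 uM Ran, 2 mM GTP, 0.2 uM RCC1) then triggers release, read at 45 min.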
PGK inhibitor = qHTS Assay to Find Inhibitors of Phosphoglycerate Kinase | Phosphoglycerate kinase, glycosomal (Trypanosoma brucei brucei), P07378 | PGK/GAPDH coupled, Kinase-Glo luminescence, 60 min | Potency, µM (top dose mostly 57.5 µM), most hits filed as inhibitors | 0.043% of 380,000 active; also: nearly all actives have a fitted effect of over 60% in size
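Recombinant glycosomal PGK reaction used 1,3-bisphosphoglycerate generated in-well by GAPDH (100nM final) in 100mM TEA pH 7.6, 5mM MgCl2, 0.01% Tween-20. After 60 minutes at room temperature, ATP was read by Kinase-Glo Plus luminescence end-point.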
Rango complex inh = qHTS Assay for Inhibitors of Rango (Ran-regulated importin-beta cargo) - Importin beta complex formation | AID 540263, 2011 | Rango CFP/YFP FRET sensor + importin beta, 45 min | Potency, µM (highest dose often 92.2 µM) | 0.031% of 340,000 active | Importin subunit beta-1 (Homo sapiens), Q14974; calls by dose curve; also: nearly all actives have a fitted effect of over 15% in size
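FRET biosensor (snurportin 1 IBB flanked by EYFP and cerulean), 50 nM, with compound 5 min, then 0.125 microM importin beta in PBS, 1 mM DTT, 0.02% Tween-20, 0.1% BSA. CFP/YFP ratio read after 45 min at room temperature; pre-read flags interference.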
PKM2 act = qHTS Assay for Activators of Human Muscle isoform 2 Pyruvate Kinase; 0.34% of 260,000 active; purified PKM2, Kinase-Glo ATP luminescence, activation; response scale: 0% is enzyme alone, no compound; AID 1631, 2009; Pyruvate kinase PKM (Homo sapiens), P14618; Potency, µM (highest dose often 57.5 µM), most hits filed as activators; also: nearly all actives have a fitted effect of over 55% in size
Target sequence (P14618 whole entry, looked up, canonical isoform): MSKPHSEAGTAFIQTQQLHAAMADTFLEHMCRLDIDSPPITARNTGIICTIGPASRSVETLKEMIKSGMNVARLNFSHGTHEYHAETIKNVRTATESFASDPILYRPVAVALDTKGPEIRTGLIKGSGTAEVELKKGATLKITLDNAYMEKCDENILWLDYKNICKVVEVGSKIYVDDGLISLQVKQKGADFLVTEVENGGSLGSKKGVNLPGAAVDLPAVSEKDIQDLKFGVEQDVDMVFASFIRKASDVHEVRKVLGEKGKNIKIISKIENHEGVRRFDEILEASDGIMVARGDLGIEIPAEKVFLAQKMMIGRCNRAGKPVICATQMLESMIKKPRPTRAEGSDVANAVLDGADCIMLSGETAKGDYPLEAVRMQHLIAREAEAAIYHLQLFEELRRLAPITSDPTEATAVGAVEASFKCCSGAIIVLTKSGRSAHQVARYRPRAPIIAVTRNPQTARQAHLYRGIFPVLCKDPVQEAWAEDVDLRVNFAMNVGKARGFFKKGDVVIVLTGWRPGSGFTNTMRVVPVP
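Purified hPK-M2 (>95%) run at intermediate activity with 0.1 mM ADP and 0.5 mM PEP in 50 mM imidazole pH 7.2, KCl, MgCl2; 1 h room temperature. ATP formed read by Kinase-Glo luminescence; normalized to uninhibited and no-enzyme controls.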
Tb PFK block = qHTS Assay to Find Inhibitors of T. brucei phosphofructokinase. ATP-dependent 6-phosphofructokinase (Trypanosoma brucei brucei), O15648. T. brucei PFK, ADP-Glo luminescence. Potency, µM (top dose mostly 57.5 µM), actives largely listed as inhibitors. 0.17% of 330,000 active. AID 485367, 2010; also: nearly all actives have a fitted effect of over 60% in size
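ADP-Glo luminescence quantified ADP after 45 min at room temperature, with 1.25 nM T. brucei PFK, 0.1 mM ATP and 0.5 mM fructose-6-phosphate in pH 8.0 TEA buffer. qHTS titrations up to 57 µM; curves classified by quality.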
ELG1 repair inh = qHTS screen for small molecules that inhibit ELG1-dependent DNA repair in human embryonic kidney (HEK293T) cells expressing luciferase-tagged ELG1; Potency, µM (top dose mostly 46.1 µM), actives largely listed as inhibitors; HEK293T ELG1-luciferase reporter, luminescence, 16 h; DNA damage induced by 5-fluorouridine; 2.3% of 330,000 active; also: nearly all actives have a fitted effect of over 55% in size
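Reporter activity after DNA damage by 5-fluorouridine is monitored. Compound-treated cells incubate 16 hr at 37 °C, then ONE-Glo is added for 30 min before luminescence reading.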
Numbers stand for hits; – = inactive; ? = inconclusive; · = not tested or not shown; [ ] = dose if it differs, or a comment. Unless noted, calls follow the shape of the dose curve; as a rule, active = well fitted curve in the direction sought with a large enough effect; inconclusive = small, poorly fitted or top-dose-only effect, or another doubt; inactive = no such curve, though single readings can be large; an effect the other way counts as inactive or inconclusive.

SMILES	Rango release inh	PGK inhibitor	Rango complex inh	PKM2 act	Tb PFK block	ELG1 repair inh
CN(C)c1ccc(CNC(=O)c2ccc3c(c2)N(C)C(=O)C2CCCCN32)cc1 (stereo not given)	·	–	·	·	·	·
CCN1CCN(c2cc(C)c3cc(NC(=S)N4CCCC(C)C4)ccc3n2)CC1 (stereo not given)	–	–	–	–	–	–
COc1ccc(C(=O)N/N=C/c2ccc(OC)c(COc3ccc(F)cc3F)c2)cc1	?	–	–	–	–	9.2µM
COC(=O)[C@@]1(Cc2ccc(F)cc2)[C@H]2c3cc(C(=O)N4CCCC4)n(Cc4ccc(C)c(F)c4F)c3C[C@H]2CN1C(=O)c1ccccc1	·	·	·	–	·	·
Cc1ccc(-n2ncc3c2CC(C)(C)CC3NC(=O)CCc2ccc(=O)[nH]n2)cc1 (stereo not given)	–	–	–	–[0.46 µM]	–	–
COc1ccc(Cl)cc1S(=O)(=O)Nc1cccc(-c2ccc(N3CCCC3)nn2)c1	·	–	·	·	·	·
Cc1ccc(C(=O)N2CCN(c3ccc(NC(=S)NC(=O)c4cccs4)cc3)CC2)cc1	–	–	–	–	–	?
COc1cc(NC(=O)c2ccno2)cc(C(=O)Nc2cccc(C(F)(F)F)c2)c1	–	–	–	–	–	?
O=C(c1cn(Cc2ccccc2)nc1-c1cccnc1)N1CCN(Cc2c(F)cccc2Cl)CC1	–	–	–	·	–	9.2µM
CCN(CC)C(=O)CSc1nc(COc2ccccc2)nc2ccccc12	–	–	–	–	–	23µM
CC1(c2nnc(-c3ccc(Cl)cc3)o2)CC(c2ccc([N+](=O)[O-])cc2)=NO1 (stereo not given)	–	–	–	–	–	–
CN(C)c1ccc(N=Nc2nc3ccccc3n2C)cc1	–	14µM	–	–	–	?
COc1ccccc1C(=O)NCCC(=O)N1CCN(S(=O)(=O)c2ccccc2C(F)(F)F)CC1	–	–	–	·	–	–
O=S(=O)(c1ccc2c(c1)OCCO2)N1CCN(Cc2ccc3c(c2)OCO3)CC1	–	–	–	3.5µM	–	–
C=CCn1c(SCC(=O)N(C)c2c(N)n(Cc3ccccc3)c(=O)[nH]c2=O)nnc1-c1ccccc1OC	–	–	–	–	–	–
Cc1ccccc1-c1cc(C(=O)Nc2sc(C(=O)OC(C)C)c(C)c2C#N)c2ccccc2n1	–	–	–	–	–	23µM
Cn1c(=O)c2c(n3c4ccccc4nc13)NC(=O)CC2c1ccccc1F (stereo not given)	·	–	·	·	·	·
CCSc1nnc(NC(=O)C2CCN(S(=O)(=O)c3ccccc3C(F)(F)F)CC2)s1	–	–	–	–	–	23.1µM
CCc1ccc(S(=O)(=O)NCc2nc3cccnc3n2Cc2cccc(OC)c2)cc1	·	–	·	·	·	·
O=c1[nH]c(SCc2nc3ccccc3c(=O)n2-c2ccccc2C(F)(F)F)nc2ccccc12	–	–	–	–	–	18µM
O=C(CSc1nc2ccccc2o1)Nc1cc(C(F)(F)F)ccc1N1CCOCC1	–	–	–	–	–	–
COc1ccc(NC(=O)CN(C)C(=O)c2ccc(S(=O)(=O)Nc3ccccc3C)cc2)cc1	–	–	?	·	–	–
COc1ccc(N2CCN(C(CNC(=O)C(=O)NCc3ccc4c(c3)OCO4)c3ccco3)CC2)cc1 (stereo not given)	–	–	–	–	–	7.3µM
COc1ccc(OC)c(CCNC(=O)c2ccc3c(c2)N(Cc2ccc(C)cc2)CCS3)c1	·	–	·	·	·	·
Cc1oc(-c2ccc3c(c2)OCCO3)cc1C(=O)NCC(=O)O	–	–	–	–	–	?
SMILES	Rango release inh	PGK inhibitor	Rango complex inh	PKM2 act	Tb PFK block	ELG1 repair inh
CCOC(=O)C1CCN(c2nc(N)c3c(N)nc(SCC(=O)O)cc3c2C#N)CC1	?	?	?	10µM	–	–
COc1cc(NC(=O)c2cc(-c3ccccc3Cl)on2)cc(OC)c1OC	–	–	–	–	–	9.2µM
O=C(C1CCC(=O)N(C2CCCC2)C1)N1CCN(Cc2cccc(Cl)c2)CC1 (stereo not given)	–	–	–	–	–	–
NC(=O)c1ccsc1NC(=O)c1ccc(S(=O)(=O)N2CCCc3ccccc32)cc1	–	–	–	–	–	20.6µM
O=[N+]([O-])c1ccc(-c2nc(NCC3CCCO3)c3ccccc3n2)cc1 (stereo not given)	–	–	–	–	–	8.2µM
CN(C)C(=O)CSc1nnc2sc3ccccc3n12	–	–	–	–	–	?
Cc1cccc(NC(=O)[C@H](Cc2ccccc2)NC(=O)[C@@H]2Cc3ccccc3CN2)c1	–	–	–	·	–	?
Cc1ccc(C(C)(C)C)cc1S(=O)(=O)Nc1cccc(C(=O)N2CCN(c3ccccn3)CC2)c1	–	–	–	·	–	?
Cc1ccc(/C=C2\C(=O)ON=C2c2ccccc2)o1	–	–	–	–	–	–
O=C(CCCCCn1c(=S)[nH]c2ccc(N3CCOCC3)cc2c1=O)NCc1cccc(Cl)c1	4.6µM	–	?	–	–	?
O=C(O)c1cccc(Cn2c(Cl)c(/C=N/NC(=O)c3cc4ccccc4cc3O)sc2=O)c1	–	?	?	32µM	–	–
O=C(OC[C@H]1O[C@@H](OC(=O)c2cc(O)c(O)c(OC(=O)c3cc(O)c(O)c(O)c3)c2)[C@H](OC(=O)c2cc(O)c(O)c(OC(=O)c3cc(O)c(O)c(O)c3)c2)[C@@H](OC(=O)c2cc(O)c(O)c(OC(=O)c3cc(O)c(O)c(O)c3)c2)[C@@H]1OC(=O)c1cc(O)c(O)c(OC(=O)c2cc(O)c(O)c(O)c2)c1)c1cc(O)c(O)c(OC(=O)c2cc(O)c(O)c(O)c2)c1	·	·	·	·	0.095µM	?
CCn1cc(C(=O)NCc2ccccc2)c(=O)c2cc(F)c(N3CCN(C(=O)c4ccco4)CC3)cc21	–	–	–	–	–	16µM
CCCCC(=O)NC(c1ccc([N+](=O)[O-])cc1)c1c(O)ccc2ccccc12 (stereo not given)	–	–	–	–	–	26µM
COc1cccc(/C=N/n2c(C)nc3ccccc32)c1OC	–	–	–	–	–	?
CCOC(=O)c1cc(-c2ccccc2)n(CCCC(=O)Nc2cccc(C)c2C)c1C	·	–	·	·	·	·
CCCn1nc(C(=O)Nc2cccc(C(=O)OC)c2)c2ccccc2c1=O	–	–	–	–	–	23µM
O=C1Nc2ccc(S(=O)(=O)NCc3ccccn3)c3cccc1c23	7.31µM	–	?	–	–	–
Cc1cc(C)n(-c2nc(NC(C)(C)C)nc(NC(C)(C)C)n2)n1	–	–	–	–	–	?
Cc1n(-c2ccccc2)c2ccc(Cl)cc2[n+]1CCO	–	–	–	–	–	–
COC(=O)c1[nH]c2ccc(C)cc2c1NC(=O)CN1CCN(C(=O)c2ccccc2)CC1	–	–	–	–	–	21µM
Cc1ccccc1NC(=O)C1CCN(c2cc(-c3ccccc3)nc3ncnn23)CC1	–	–	–	–	–	15µM
